Test results published in the supplement of paper PMC8728848.
Only a selection was taken, and the strongest signals are over-represented in it overall.

Legend:
Test in all cases: glycan array binding signal (z-score within array); higher = stronger binding
Conditions in all cases: glycan notation: IUPAC condensed, linker removed
[1] = target: Fuc(a1-2)Gal(b1-3)[Fuc(a1-4)]GlcNAc
Procedure, shortened: (§1)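 Glycan array binding is given as a within-array Z-score, which can be read as non-binding when negative. The arrays, 3228 of them, came from the Consortium for Functional Glycomics database and were retained only where the protein sequence was available. Z-scores were averaged across arrays of the same protein sequence at different concentrations or buffers and across linkers.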

[2] = target: Fuc(a1-2)Gal(b1-3)[Fuc(a1-4)]GlcNAc(b1-2)Man(a1-3)[Fuc(a1-2)Gal(b1-3)[Fuc(a1-4)]GlcNAc(b1-2)Man(a1-6)]Man(b1-4)GlcNAc(b1-4)GlcNAc
Procedure, shortened: as §1

[3] = target: Fuc(a1-2)Gal(b1-3)[Fuc(a1-4)]GlcNAc(b1-3)[Fuc(a1-3)[Gal(b1-4)]GlcNAc(b1-6)]Gal(b1-4)Glc
Procedure, shortened: as §1

[4] = target: Fuc(a1-2)Gal6S(b1-4)Glc
Procedure, shortened: as §1

[5] = target: Fuc(a1-2)[Gal(a1-3)]Gal(b1-3)GlcNAc
Procedure, shortened: as §1

[6] = target: Fuc(a1-2)[GalNAc(a1-3)]Gal(b1-3)GalNAc(a1-3)[Fuc(a1-2)]Gal(b1-4)GlcNAc
Procedure, shortened: as §1

[7] = target: Fuc(a1-2)[GalNAc(a1-3)]Gal(b1-3)GlcNAc(b1-3)GalNAc
Procedure, shortened: as §1

[8] = target: Fuc(a1-2)[GalNAc(a1-3)]Gal(b1-3)GlcNAc(b1-6)GalNAc
Procedure, shortened: as §1

[9] = target: Fuc(a1-2)[GalNAc(a1-3)]Gal(b1-4)GlcNAc(b1-2)Man(a1-3)[Fuc(a1-2)[GalNAc(a1-3)]Gal(b1-4)GlcNAc(b1-2)Man(a1-6)]Man(b1-4)GlcNAc(b1-4)GlcNAc
Procedure, shortened: as §1

[10] = target: Fuc(a1-3)[Gal(b1-4)]GlcNAc
Procedure, shortened: as §1

[11] = target: Fuc(a1-3)[Gal(b1-4)]GlcNAc(b1-3)Gal(b1-4)[Fuc(a1-3)]GlcNAc(b1-3)Gal(b1-4)[Fuc(a1-3)]GlcNAc
Procedure, shortened: as §1

[12] = target: Fuc(a1-3)[Gal(b1-4)]GlcNAc(b1-4)Gal(b1-4)[Fuc(a1-3)]GlcNAc(b1-4)Gal(b1-4)[Fuc(a1-3)]GlcNAc
Procedure, shortened: as §1

[13] = target: Fuc(a1-3)[Gal3S(b1-4)]Glc
Procedure, shortened: as §1

[14] = target: Gal(a1-3)Gal(b1-4)GlcNAc(b1-6)GalNAc
Procedure, shortened: as §1

[15] = target: Gal(a1-3)Gal(b1-4)[Fuc(a1-3)]GlcNAc
Procedure, shortened: as §1

[16] = target: Gal(a1-4)Gal(b1-3)GlcNAc(b1-2)Man(a1-3)[Gal(a1-4)Gal(b1-3)GlcNAc(b1-2)Man(a1-6)]Man(b1-4)GlcNAc(b1-4)GlcNAc
Procedure, shortened: as §1

[17] = target: Gal(b1-3)GalNAc(b1-4)[Neu5Ac(a2-3)]Gal(b1-4)Glc
Procedure, shortened: as §1

[18] = target: Gal(b1-3)[Neu5Ac(a2-6)]GlcNAc(b1-6)Gal(b1-4)Glc
Procedure, shortened: as §1

[19] = target: Gal(b1-4)GlcNAc(b1-2)Man(a1-3)[Gal(b1-4)GlcNAc(b1-2)Man(a1-6)][Gal(b1-4)GlcNAc(b1-4)]Man(b1-4)GlcNAc(b1-4)[Fuc(a1-6)]GlcNAc
Procedure, shortened: as §1

[20] = target: Gal(b1-4)GlcNAc(b1-2)Man(a1-3)[Man(a1-6)]Man(b1-4)GlcNAc(b1-4)GlcNAc
Procedure, shortened: as §1

[21] = target: Gal(b1-4)GlcNAc(b1-2)Man(a1-6)[GlcNAc(b1-2)Man(a1-3)]Man(b1-4)GlcNAc(b1-4)GlcNAc
Procedure, shortened: as §1

[22] = target: Gal(b1-4)GlcNAc(b1-2)[Gal(b1-4)GlcNAc(b1-4)]Man(a1-3)[Gal(b1-4)GlcNAc(b1-2)[Gal(b1-4)GlcNAc(b1-6)]Man(a1-6)]Man(b1-4)GlcNAc(b1-4)GlcNAc
Procedure, shortened: as §1

[23] = target: Gal(b1-4)GlcNAc(b1-3)Gal(b1-4)GlcNAc
Procedure, shortened: as §1

[24] = target: Gal(b1-4)GlcNAc6P
Procedure, shortened: as §1

[25] = target: Gal3S(b1-3)GlcNAc
Procedure, shortened: as §1

[26] = target: Gal3S(b1-4)[Fuc(a1-3)]Glc6S
Procedure, shortened: as §1

[27] = target: Gal3S6S(b1-4)GlcNAc6S
Procedure, shortened: as §1

[28] = target: GalNAc(a1-3)Fuc(a1-2)Gal(b1-4)GlcNAc(b1-3)[GalNAc(a1-3)Fuc(a1-2)Gal(b1-4)GlcNAc(b1-6)]GalNAc
Procedure, shortened: as §1

[29] = target: GalNAc(b1-3)GlcNAc
Procedure, shortened: as §1

[30] = target: GalNAc(b1-4)Gal(b1-4)Glc
Procedure, shortened: as §1

B1: Siglec-F (Mus musculus), Q920G3 (protein)
chain: MRWAWLLPLLWAGCLATDGYSLSVTGSVTVQEGLCVFVACQVQYPNSKGPVFGYWFREGANIFSGSPVATNDPQRSVLKEAQGRFYLMGKENSHNCSLDIRDAQKIDTGTYFFRLDGSVKYSFQKSMLSVLVIALTEVPNIQVTSTLVSGNSTKLLCSVPWACEQGTPPIFSWMSSALTSLGHRTTLSSELNLTPRPQDNGTNLTCQVNLPGTGVTVERTQQLSVIYAPQKMTIRVSWGDDTGTKVLQSGASLQIQEGESLSLVCMADSNPPAVLSWERPTQKPFQLSTPAELQLPRAELEDQGKYICQAQNSQGAQTASVSLSIRSLLQLLGPSCSFEGQGLHCSCSSRAWPAPSLRWRLGEGVLEGNSSNGSFTVKSSSAGQWANSSLILSMEFSSNHRLSCEAWSDNRVQRATILLVSGPKVSQAGKSETSRGTVLGAIWGAGLMALLAVCLCLIFFTVKVLRKKSALKVAATKGNHLAKNPASTINSASITSSNIALGYPIQGHLNEPGSQTQKEQPPLATVPDTQKDEPELHYASLSFQGPMPPKPQNTEAMKSVYTEIKIHKC
glycan array binding signal (z-score) [1]: -0.132 | glycan array binding signal (z-score) [2]: -0.079 | glycan array binding signal (z-score) [3]: -0.122 | glycan array binding signal (z-score) [4]: -0.123 | glycan array binding signal (z-score) [5]: -0.115 | glycan array binding signal (z-score) [6]: -0.104 | glycan array binding signal (z-score) [7]: -0.094 | glycan array binding signal (z-score) [8]: -0.114 | glycan array binding signal (z-score) [9]: -0.049 | glycan array binding signal (z-score) [10]: -0.117 | glycan array binding signal (z-score) [11]: -0.115 | glycan array binding signal (z-score) [12]: -0.121 | glycan array binding signal (z-score) [13]: -0.146 | glycan array binding signal (z-score) [14]: -0.146 | glycan array binding signal (z-score) [15]: -0.123 | glycan array binding signal (z-score) [16]: 0.083 | glycan array binding signal (z-score) [17]: -0.109 | glycan array binding signal (z-score) [18]: -0.091 | glycan array binding signal (z-score) [19]: -0.095 | glycan array binding signal (z-score) [20]: 0.022 | glycan array binding signal (z-score) [21]: -0.13 | glycan array binding signal (z-score) [22]: -0.127 | glycan array binding signal (z-score) [23]: -0.096 | glycan array binding signal (z-score) [24]: -0.111 | glycan array binding signal (z-score) [25]: -0.108 | glycan array binding signal (z-score) [26]: 0.156 | glycan array binding signal (z-score) [27]: -0.104 | glycan array binding signal (z-score) [28]: -0.088 | glycan array binding signal (z-score) [29]: -0.154 | glycan array binding signal (z-score) [30]: -0.099
